Screens from PubChem BioAssay.
Shiga inhibitor: A qHTS for Small Molecule Inhibitors of Shiga Toxin; inhibition, % at 38.7 µM; Vero cells, Shiga toxin protein synthesis inhibition reporter; 290,000 compounds, 9.2% hits; in the data active means inhibition mostly above about 28%, no sharp cut-off; inactive means mostly below about 43%; further: 0% is about no effect
LASV entry inh: qHTS for Inhibitors of binding or entry into cells for Lassa Virus | Lassa virus pseudotype entry inhibition, cell reporter | Potency, µM (highest dose often 37.9 µM), without a hit: top-dose activity change, negative = inhibition, hits mostly inhibitors | 300,000 compounds, 1.2% hits | AID 540256, 2011; calls by dose curve; tested in HEK293 cells; further: potency means the concentration at half of the fitted maximal effect; on the % scale 0 is the no-effect control and ±100 the full control effect; nearly all actives have a fitted effect of over 50% in size
MARV entry inh: qHTS for inhibitors of binding or entry into cells for Marburg Virus. Marburg virus pseudotyped entry inhibition, cell reporter. Potency, µM (titrated, usually from 37.8 µM), for the others: at the top dose activity change, negative = inhibition, usual class: inhibitors. AID 540276, 2011. 300,000 compounds, 1.8% hits; calls by dose curve; tested in HEK293 cells; further: potency means the concentration at half of the fitted maximal effect; on the % scale 0 is the no-effect control and ±100 the full control effect
CHX counter: Cycloheximide Counterscreen for Small Molecule Inhibitors of Shiga Toxin; 300,000 compounds, 12% hits; AID 2314, 2010; max response, %; cell reporter, cycloheximide protein synthesis inhibition counterscreen; in the data active means max response mostly above about 13%, no sharp cut-off; inactive means mostly below about 14%; further: read at 38.3 µM for the half of the compounds with a filed dose; 0% is about no effect
The depositor's hits bear a star; ? = inconclusive; / = not tested or not shown; [ ] = another dose, or the depositor's remark. Shown are actives, neighbours in structure and some others; about 12% of the full set was active somewhere.

SMILES | Shiga inhibitor | LASV entry inh | MARV entry inh | CHX counter
O=C(N/N=C/c1ccco1)c1cc(-c2ccccc2)nc2ccccc12 | 23 | -15%[46.1 µM] | -12%[46.1 µM] | 14
C#CCn1c(=NC(=O)c2ccccc2[N+](=O)[O-])sc2cc(S(C)(=O)=O)ccc21 | -1 | 3% | ? | 9
Cc1ccc(C(=O)/C=C/c2ccc3ncccc3c2)cc1 | 47* | / | / | 48*
COC(=O)c1ccccc1NC(=O)Cn1c(=O)n(Cc2ccc(C(=O)NCc3ccc4c(c3)OCO4)cc2)c(=O)c2ccccc21 | / | ? | 26%[46.1 µM] | /
O=C(NCc1ccc2c(c1)OCO2)NC1CCCCC1 | 31 | -11%[46.1 µM] | -4%[46.1 µM] | -1
COc1ccc(C(=O)N2c3ccc(C)cc3C(C)(c3ccccc3)CC2(C)C)cc1 (stereo unspecified) | / | -9%[46.1 µM] | / | /
COc1ccc2nc(N3CCC(C)CC3)c(C#N)cc2c1 | 92* | 13% | ? | 44*
N#CCCn1ccc(NC(=O)c2ccc(Cl)cc2)n1 | 23 | 12% | 16% | 14
Cc1cc(C)cc(NC(=O)N2CCC(C(N)=O)(N3CCCCC3)CC2)c1 | / | 6%[46.1 µM] | -9%[46.1 µM] | /
CCOc1ccc2c(c1)C(C)=CC(C)(C)N2C(=O)Nc1ccccc1 | 14 | 9% | 4% | 29*
CCCc1cc(C(=O)N2CCN(c3ccc(C(F)(F)F)cn3)CC2)sc1C | 4 | 1% | ? | -1
CCOC(=O)CNC(=O)C1COc2ccccc2O1 (stereo unspecified) | 8 | -11% | 21% | 0
COc1ccc(C(=O)CC2(O)C(=O)N(Cc3ccccc3)c3ccc(Br)cc32)cc1 (stereo unspecified) | / | -20%[46.1 µM] | -27%[46.1 µM] | /
Cn1cc2ccc(N)cc2n1 | -20 | 10% | 0% | 6
O=C(CO/N=C/c1ccc(OC(F)F)cc1)NC1CCCCCC1 | -7 | -21% | ? | -2
Fc1ccc(NC(=S)Nc2ccc(Cl)cc2Cl)cc1 | 8 | -15% | -23%[46.1 µM] | 22*
CCOc1ccc(-c2cc(C(=O)NCCc3ccc(C)cc3)c3ccccc3n2)cc1 | / | 16%[46.1 µM] | / | /
COc1ccc(C(=O)Nc2nc3cc4c(cc3s2)OCO4)c(OC)c1 | 66* | / | / | 38*
Cc1ccccc1CNc1ncnc2c1ncn2[C@@H]1O[C@@H](CO)[C@H](O)[C@@H]1O | / | / | 18% | /
COc1ccc(-c2n[nH]c3c2CN(C(=O)c2ccc(OC)c(OC)c2)CC3)cc1 | -7 | / | / | -10
CN(C)c1nc2ccc(OCCN3CCCCC3)cc2s1 | 57 | -3% | 17% | 42*
COc1ccccc1-n1cnc2cc(NCc3cccs3)ccc21 | 44* | -17% | ? | 23*
COc1ccc(CNc2nc(-c3cccnc3)nn2C(=O)c2cccs2)cc1 | 13 | -2% | 9% | 29*
Cc1cc(=O)[nH]c(SCC(=O)Nc2nc(-c3ccccc3)c(-c3ccccc3)o2)n1 | 15 | 5% | 7%[46.1 µM] | 16*
CCNC(=S)NNC(=O)c1cc(-c2cccc(C)c2)nc2ccccc12 | 33 | ? | -29% | 21*
SMILES | Shiga inhibitor | LASV entry inh | MARV entry inh | CHX counter
CCc1nnc(NC(=O)c2cccc(OC)c2)s1 | 65* | ? | ? | 42*
Cc1cccc(NS(=O)(=O)c2ccc(NC(=O)CN(c3cc([N+](=O)[O-])ccc3C)S(C)(=O)=O)cc2)c1 | -10 | ? | ? | -4
O=C(/C=C/c1ccc2c(c1)OCO2)Nc1ccc(Cl)cn1 | 78* | ? | ? | 34*
Oc1cccc(/C=N/Nc2ccc(Cl)nn2)c1 | 68* | / | / | 42*
COc1ccc(C(=O)Nc2ccc3ncccc3c2)cc1 | -11 | ? | ? | 12
COc1ccc(C2C(C(=O)c3cccs3)=C(O)C(=O)N2Cc2cccnc2)cc1OC (stereo unspecified) | 110* | 7% | 15%[46.1 µM] | 38*
COCc1nnc(NC(=O)c2sc3ccccc3c2Cl)s1 | 91* | -19% | 10% | 44*
COc1cccc(-n2nnc(-c3nc(-c4cccs4)no3)c2N)c1 | / | 19%[46.1 µM] | / | /
CCn1cc(C(=O)N[C@H](C(=O)NCCCN2CCOCC2)C(C)C)c(=O)c2cc3c(cc21)OCO3 | -6 | 27%[46.1 µM] | 12%[46.1 µM] | 1
Cc1ccc(S(=O)(=O)CC(=O)Nc2ccccn2)cc1 | -1 | 1%[46.1 µM] | -20%[46.1 µM] | -7
COc1ccc(-c2noc(COc3ccc4c(c3)OCO4)n2)cc1 | 7 | 18% | 15% | -4
Cc1ccc(S(=O)(=O)NC(=O)N2CCCC2)cc1 | / | -1% | 27% | /
C/C(=N\N=C\c1ccccc1)c1nnn(-c2nonc2N)c1C | 41 | -19% | 10% | 19*
COc1cc(SC)ccc1C(=O)NCC1CCCO1 (stereo unspecified) | 74 | 1% | 7%[46.1 µM] | 24*
CCCCOC(=O)Nc1nc(CC(=O)OCC)cs1 | 30 | -1% | 0% | 15*
CC(=O)CC(=O)Nc1ccc2ccccc2c1 | 33 | / | / | 24
